Our source for the outcome, potentiation and inhibition values is PubChem BioAssay.

The test system of assay [1] is TRPC4 beta (transient receptor potential cation channel C4), mouse. The assay is described as follows: TRPC4 cation channel opening, retest – cell-based, Fluo4 calcium, HEK293 TRPC4beta/mu-opioid, duplicates, 10 µM, confirmation (AID 2426;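 active = fluorescence ratio normalized to control raised more than 50% in primary screen plus both repeat runs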). The note with it: Fluo4 calcium fluorescence, at 10 µM; active compounds read high.
For assay [2], the system named is transient receptor potential cation channel C4 beta (TRPC4), mouse. The assay can be described thus: TRPC4 cation channel opening, second retest – cell-based, second round, Fluo4, HEK293 TRPC4beta/mu-opioid, 1 µM, confirmation (AID 2461;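 active = primary screen active and over 50% activation in each of two duplicate runs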). The note with it: Fluo4 calcium fluorescence, at 1 µM; active compounds read high.
The test system of assay [3] is TRPC4 (transient receptor potential cation channel C4 beta), mouse. The assay can be described thus: potentiation of DAMGO EC20 TRPC4 response – cell-based, second round, Fluo-4, HEK293 TRPC4beta/mu-opioid, 1 µM, confirmation (AID 2554;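 active = primary screen hit whose fluorescence ratio, in both repeats, exceeds the weak agonist control mean by 3 SD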). The conditions noted are these: DAMGO EC20, Fluo-4 calcium flux, at 1 µM; active compounds read high. A general note: A change in cytosolic calcium serves as a functional read-out for many receptors and channels.

Assay [4] concerns TRPC4 beta (transient receptor potential cation channel C4), mouse. The assay is described as follows: potentiation of DAMGO EC20 TRPC4 response – cell-based, Fluo-4, HEK293 TRPC4beta/mu-opioid, confirmation (AID 2555;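 active = primary screen hit whose calcium fluorescence ratio, in both repeats, exceeds the weak agonist control mean by 3 SD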). The note with it: DAMGO EC20, Fluo-4 calcium flux, at 10 µM; active compounds read high.
Assay [5] deals with Short transient receptor potential channel 4 (Mus musculus) (UniProt Q9QUQ5). The assay can be described thus: blockers of DAMGO-evoked TRPC4 calcium flux – cell-based, Fluo4, HEK293 TRPC4beta/mu-opioid, confirmation (AID 2636;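 active = calcium signal cut by more than 3 SD below the full-agonist control yet still positive, in both repeats and the earlier primary screen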). The conditions noted are these: at 10 µM; active compounds read high.
Chain of Short transient receptor potential channel 4 (Mus musculus) (Q9QUQ5 whole entry, looked up): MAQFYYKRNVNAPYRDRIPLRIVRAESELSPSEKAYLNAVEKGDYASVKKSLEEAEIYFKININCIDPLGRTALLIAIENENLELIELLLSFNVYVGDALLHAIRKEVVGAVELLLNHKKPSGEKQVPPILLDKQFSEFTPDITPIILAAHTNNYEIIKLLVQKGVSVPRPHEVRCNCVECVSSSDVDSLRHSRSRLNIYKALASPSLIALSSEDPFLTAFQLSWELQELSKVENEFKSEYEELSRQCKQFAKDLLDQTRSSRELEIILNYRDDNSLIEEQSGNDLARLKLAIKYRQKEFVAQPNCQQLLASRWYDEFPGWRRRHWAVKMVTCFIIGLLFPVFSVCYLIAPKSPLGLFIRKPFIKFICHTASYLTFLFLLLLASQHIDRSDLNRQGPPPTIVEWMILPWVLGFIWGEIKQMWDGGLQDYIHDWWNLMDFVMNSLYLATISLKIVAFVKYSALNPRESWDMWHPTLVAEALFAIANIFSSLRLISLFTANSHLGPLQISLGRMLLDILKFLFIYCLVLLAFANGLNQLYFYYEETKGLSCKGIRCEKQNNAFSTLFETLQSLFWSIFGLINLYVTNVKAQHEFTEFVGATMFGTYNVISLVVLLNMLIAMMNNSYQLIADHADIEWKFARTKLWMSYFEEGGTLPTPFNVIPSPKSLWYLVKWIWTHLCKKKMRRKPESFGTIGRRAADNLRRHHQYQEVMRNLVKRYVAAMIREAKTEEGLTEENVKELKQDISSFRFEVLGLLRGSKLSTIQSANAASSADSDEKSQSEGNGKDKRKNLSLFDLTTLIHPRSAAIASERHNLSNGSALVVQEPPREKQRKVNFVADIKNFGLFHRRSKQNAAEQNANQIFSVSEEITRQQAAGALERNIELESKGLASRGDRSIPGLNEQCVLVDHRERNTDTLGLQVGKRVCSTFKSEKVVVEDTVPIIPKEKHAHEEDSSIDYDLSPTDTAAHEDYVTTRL
Assay [6] shares this target. The assay is described as follows: blockers of DAMGO-evoked TRPC4 calcium flux – cell-based, second round, Fluo4, HEK293 TRPC4beta/mu-opioid, 1 µM, confirmation (AID 2637).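 As to inhibition: percent of integrated ratio relative to wells lacking test compound.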 The note with it: at 1 µM; active compounds read high.
Assay [7] shares this target. The assay is described as follows: calcium entry via TRPC4 opening agents – cell-based, HEK293 TRPC4/mu-opioid, Fluo-4 calcium, dose response (AID 434937;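 active = primary screen activator hit with a dose response curve and TRPC4 channel activation at any tested dose; inactive = no activation, no dose response, or not a primary hit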).
Assay [8] shares this target. The assay is described as follows: block of DAMGO-driven TRPC4 calcium entry – cell-based, HEK293 TRPC4/mu-opioid, Fluo-4 calcium, dose response (AID 434942;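 active = primary screen inhibitor hit that blocks the TRPC4 channel at some tested dose, yielding a dose curve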).
The target of assay [9] is Short transient receptor potential channel 6 (Mus musculus) (UniProt Q61143). The assay can be described thus: TRPC6 blockade by TRPC4 inhibitor hits – cell-based, HEK293, membrane potential dye, duplicate, selectivity assay for TRPC4 inhibitor project, confirmation (AID 434948;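 active = active in primary screen and both duplicates, each dropping signal beyond three positive-control SD with fluorescence still positive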). The note with it: HEK293 TRPC6, membrane potential dye fluorescence, at 10 µM, stimulated with maximal-effect acetylcholine; active compounds read high.
Chain of Short transient receptor potential channel 6 (Mus musculus) (Q61143 whole entry, looked up): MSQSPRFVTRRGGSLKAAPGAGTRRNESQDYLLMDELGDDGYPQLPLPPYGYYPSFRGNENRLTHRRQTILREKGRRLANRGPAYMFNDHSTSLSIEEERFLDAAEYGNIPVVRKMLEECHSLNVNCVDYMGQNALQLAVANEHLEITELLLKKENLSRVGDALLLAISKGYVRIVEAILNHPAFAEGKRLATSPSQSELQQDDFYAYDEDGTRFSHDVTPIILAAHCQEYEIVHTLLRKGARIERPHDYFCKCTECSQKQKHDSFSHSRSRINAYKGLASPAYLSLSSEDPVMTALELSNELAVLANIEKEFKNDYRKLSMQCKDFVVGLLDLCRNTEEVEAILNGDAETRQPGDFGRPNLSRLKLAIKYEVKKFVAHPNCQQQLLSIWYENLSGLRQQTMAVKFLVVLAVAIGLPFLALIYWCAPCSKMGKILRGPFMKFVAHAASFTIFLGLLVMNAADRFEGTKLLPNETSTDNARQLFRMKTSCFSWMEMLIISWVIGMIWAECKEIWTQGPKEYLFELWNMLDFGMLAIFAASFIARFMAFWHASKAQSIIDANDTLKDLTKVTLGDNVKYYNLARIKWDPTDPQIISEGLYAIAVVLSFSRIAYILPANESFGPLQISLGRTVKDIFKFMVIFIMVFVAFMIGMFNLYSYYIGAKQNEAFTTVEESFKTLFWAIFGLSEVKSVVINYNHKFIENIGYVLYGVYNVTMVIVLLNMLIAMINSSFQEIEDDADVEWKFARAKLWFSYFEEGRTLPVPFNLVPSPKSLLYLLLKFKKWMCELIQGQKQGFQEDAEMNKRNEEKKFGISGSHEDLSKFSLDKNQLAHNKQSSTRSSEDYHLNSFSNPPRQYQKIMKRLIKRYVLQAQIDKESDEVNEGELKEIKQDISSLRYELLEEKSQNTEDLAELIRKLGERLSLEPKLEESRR

For assay [10] the target is unchanged. The assay is described as follows: TRPC6 opening by TRPC4 activator hits – cell-based, HEK293, membrane potential dye, duplicate, selectivity assay for TRPC4 activator project, confirmation (AID 434950;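 active = membrane potential signal rise above negative control mean plus 3 SD in both duplicates, also active in the earlier TRPC4 screen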). The conditions noted are these: HEK293 TRPC6, membrane potential fluorescence, at 10 µM; activation: active compounds read high; outcome: activation.
Assay [11] has the same target. The assay can be described thus: positive modulators of mouse TRPC6 channel – HEK293 cells, membrane potential dye, duplicate, selectivity assay for TRPC4 potentiator project, confirmation (AID 434952;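 active = compound raising the membrane signal above positive-control mean plus 3 SD in both repeats, and a primary screen hit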). The conditions noted are these: HEK293 TRPC6, membrane potential dye fluorescence, at 10 µM, maximal acetylcholine added after compound; active compounds read high.
Assay [12] deals with Short transient receptor potential channel 4 (Mus musculus) (UniProt Q9QUQ5). The assay is described as follows: calcium flux activators in TRPC4/5HT1a cells, counter-screen for TRPC4 activator project, cell-based, second counter screen, HEK293 TRPC4/5HT1a, Fluo-4 (AID 434977;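 active = calcium signal rise above buffer-control mean plus 5 SD in both duplicates, and also a hit in the primary screen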). The note with it: Fluo-4 calcium flux, at 10 µM; active compounds read high.
The nature of assay [13]: serotonin-gated TRPC4 signal block – cell-based, second counter screen, HEK293 TRPC4/5HT1a, Fluo-4, counter-screen for TRPC4 inhibitor project, confirmation (AID 434978;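 active = primary screen active whose calcium signal fell more than 3 SD beyond the full-serotonin control mean in both duplicate plates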;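 as to outcome: serotonin given first at submaximal then at maximal dose after compound preincubation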). The note with it: Fluo-4 calcium flux, at 10 µM, serotonin added to trigger calcium flux; active compounds read high. For orientation: Counterscreens check selectivity or assay interference.
In assay [14] the test system is TRPC4 (mouse), co-expressed with 5HT1a in HEK293. The assay can be described thus: enhancement of serotonin-evoked TRPC4 response – cell-based, second counter screen, HEK293 TRPC4/5HT1a, Fluo-4, counter-screen for TRPC4 potentiator project, confirmation (AID 434979;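 active = signal rise over 3 SD above mean of control wells given weak agonist, in both repeats and first screen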). The conditions noted are these: Fluo-4 calcium flux, at 10 µM, serotonin added at its EC20 dose; active compounds read high.

Assay [15] is described as follows: nonspecific calcium rise without TRPC4 – cell-based, HEK293 mu-opioid receptor line, counter-screen for TRPC4 activator project, confirmation (AID 449723;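 active = hit in primary screen, with calcium signal over 5 SD above buffer well mean in both duplicates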;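 also: counter screen cells carry the mu-opioid receptor alone and lack TRPC4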). The conditions noted are these: HEK293 mu-opioid cells, Fluo-4 calcium fluorescence, at 10 µM; active compounds read high.
Assay [16] in a line: nonspecific potentiation of DAMGO calcium response – cell-based, HEK293 mu-opioid receptor line, counter-screen for TRPC4 allosteric potentiator project, confirmation (AID 449724;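 active = calcium signal rise more than 3 SD above the low-dose agonist control mean, in both duplicate plates and the primary screen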). The conditions noted are these: HEK293 mu-opioid receptor cells, Fluo-4 calcium flux, at 10 µM, compound added before EC20 DAMGO stimulus; active compounds read high.
In assay [17] the target is Short transient receptor potential channel 4 (Mus musculus) (UniProt Q9QUQ5). The assay is described as follows: potentiation of DAMGO-evoked TRPC4 calcium signal – cell-based, HEK293 TRPC4/mu-opioid, Fluo-4 calcium, EC20 DAMGO, dose response (AID 434941;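 active = earlier screen potentiator hit that boosts the TRPC4 ion channel at some dose, with a dose response; inactive = no potentiation, no dose response, or not a prior hit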;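 also: calcium entry triggered by an EC20 dose of DAMGO at the co-expressed mu-opioid receptor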).
Assay [18] can be described thus: nonspecific flux increase, KCNQ1-free cells – parental CHO cells, counter-screen for KCNQ1 potentiator project (AID 493006;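 active = duplicate-averaged activation above buffer control mean plus 5 SD of those controls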). The conditions noted are these: parental CHO-K1 cells, FluxOR thallium flux, at 10 µM; active compounds read high.
The target of assay [19] is Potassium voltage-gated channel subfamily KQT member 1 (Homo sapiens) (UniProt P51787). The assay is described as follows: enhancement of KCNQ1 channel thallium flux – FluxOR thallium flux, CHO cells, duplicates, confirmation (AID 493007;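 active = potentiation averaged over duplicate wells exceeding buffer-only control mean by more than 3 SD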;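 as to outcome: cells depolarized by a potassium plus thallium sulfate stimulus after compound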;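 as to potentiation: 0% = buffer-only wells and 100% = R-L3 activator control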). The conditions noted are these: KCNQ1 cell line, FluxOR thallium flux fluorescence, at 10 µM; active compounds read high, % of reference activator effect, buffer zero.
Chain of Potassium voltage-gated channel subfamily KQT member 1 (Homo sapiens) (P51787 whole entry, looked up): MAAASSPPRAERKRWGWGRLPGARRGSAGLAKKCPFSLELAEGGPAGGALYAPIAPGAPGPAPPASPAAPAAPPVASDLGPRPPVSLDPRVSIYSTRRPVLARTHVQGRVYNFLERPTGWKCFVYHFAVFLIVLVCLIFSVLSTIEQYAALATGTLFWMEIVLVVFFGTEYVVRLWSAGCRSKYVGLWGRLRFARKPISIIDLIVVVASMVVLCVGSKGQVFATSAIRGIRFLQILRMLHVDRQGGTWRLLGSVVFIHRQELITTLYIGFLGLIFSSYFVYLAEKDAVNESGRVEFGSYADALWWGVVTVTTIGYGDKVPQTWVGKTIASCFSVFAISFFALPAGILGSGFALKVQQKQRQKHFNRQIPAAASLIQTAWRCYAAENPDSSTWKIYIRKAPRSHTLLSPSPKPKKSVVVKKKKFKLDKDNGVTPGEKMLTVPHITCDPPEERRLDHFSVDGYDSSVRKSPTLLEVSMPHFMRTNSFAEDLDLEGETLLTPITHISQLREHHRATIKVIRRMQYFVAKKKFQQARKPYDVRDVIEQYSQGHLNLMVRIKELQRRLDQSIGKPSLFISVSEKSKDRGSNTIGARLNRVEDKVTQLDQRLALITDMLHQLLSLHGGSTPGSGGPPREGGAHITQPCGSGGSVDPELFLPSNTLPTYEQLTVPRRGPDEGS

Assay [20] concerns the target Potassium voltage-gated channel subfamily KQT member 2 (Rattus norvegicus) (UniProt O88943). The assay can be described thus: KCNQ2 thallium flux enhancement – KCNQ2-CHO-K1 cells, selectivity assay for KCNQ1 potentiator project (AID 493009;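 active = mean duplicate potentiation above the buffer control mean plus 5 SD of buffer wells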;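 also: assay conditions were tuned for KCNQ1 rather than KCNQ2 modulators; signal is max minus min fluorescence divided by baseline after thallium stimulus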). The conditions noted are these: FluxOR thallium flux fluorescence, at 10 µM; active compounds read high, scaled: buffer 0, activator control 100.

For some of these results: Results with a measured potency or affinity are listed apart. The source made the active and inactive calls.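 The calls were made as follows, unless noted: active = calcium signal ratio cut to more than 3 SD under the fully stimulated control mean yet still positive, in both repeats and the primary screen; inactive = the rest.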

Chain of Potassium voltage-gated channel subfamily KQT member 2 (Rattus norvegicus) (O88943 whole entry, looked up): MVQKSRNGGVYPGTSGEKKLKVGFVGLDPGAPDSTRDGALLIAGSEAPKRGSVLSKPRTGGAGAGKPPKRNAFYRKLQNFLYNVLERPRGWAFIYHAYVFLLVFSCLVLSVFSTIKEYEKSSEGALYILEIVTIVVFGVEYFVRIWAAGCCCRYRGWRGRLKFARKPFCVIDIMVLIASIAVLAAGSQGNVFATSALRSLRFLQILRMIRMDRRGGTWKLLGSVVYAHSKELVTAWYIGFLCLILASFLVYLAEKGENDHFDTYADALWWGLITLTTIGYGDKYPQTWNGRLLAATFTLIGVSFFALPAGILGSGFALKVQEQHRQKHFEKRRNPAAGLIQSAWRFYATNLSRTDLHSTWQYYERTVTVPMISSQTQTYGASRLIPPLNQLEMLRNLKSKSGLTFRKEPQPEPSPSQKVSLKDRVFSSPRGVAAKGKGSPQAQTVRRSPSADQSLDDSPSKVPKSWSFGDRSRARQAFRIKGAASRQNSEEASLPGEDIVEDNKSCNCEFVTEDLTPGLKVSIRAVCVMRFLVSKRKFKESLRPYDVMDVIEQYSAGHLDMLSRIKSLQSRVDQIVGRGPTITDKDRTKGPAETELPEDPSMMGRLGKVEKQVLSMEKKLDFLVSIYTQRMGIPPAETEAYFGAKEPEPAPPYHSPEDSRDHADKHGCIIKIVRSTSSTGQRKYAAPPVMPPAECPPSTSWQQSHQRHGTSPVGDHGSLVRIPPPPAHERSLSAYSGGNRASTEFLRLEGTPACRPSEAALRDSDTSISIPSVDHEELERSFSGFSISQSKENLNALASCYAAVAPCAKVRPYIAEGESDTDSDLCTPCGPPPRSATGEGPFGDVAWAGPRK

Take `CCCCN(CC)CCNC(=O)c1cc2c(=O)n(C)c3ccccc3c2s1`: the result in assay [1], in assay [2], in [5], in assay [6], in assay [7] and in assay [8] was inactive. Also, the compound was called inactive in [9], in [10], in assay [11], in assay [12], in [13] and in assay [15]. Further, the outcome in assay [16] was inactive. In addition, the potentiation in assay [3] was 31% (active); in assay [4], 9% (active); in assay [14] it was 8.16% (active).
The term inhibition denotes the change of the read-out against control, counted positive when it falls. For `C=CCSc1nc2c(c(=O)[nH]c(=O)n2C)n1C/C=C(/C)Cl`, the outcome in [1], in assay [2], in [3], in [4], in [7] and in [17] was inactive. For the same compound, the result in assay [9], in [10], in assay [11], in assay [12], in [14] and in assay [15] was inactive. For the same compound, the outcome in [16], in assay [18], in [19] and in assay [20] was inactive. In addition, the inhibition is 85% (active) in assay [5], 57% (active) in [6] and 32.5% (active) in assay [13].
For `O=C(O)c1ccc(Cl)cc1Nc1nc2cc(Cl)ccc2o1`, the result in assay [1], in [2], in assay [3], in assay [4], in [6] and in assay [7] was inactive. In addition, the result in assay [17], in assay [9], in [10], in assay [11], in assay [12] and in assay [14] was inactive. In addition, the result in assay [15], in [16], in assay [18] and in assay [20] was inactive. For the same compound, the inhibition was 98% (active) in assay [5] and 9.42% (active) in [13]. In addition, the potentiation in assay [19] is 24.5% (active).
Consider `CCSC1=N/C(=C\c2ccc(OC)cc2)C(=O)N1`, for which the outcome in assay [1], in [2], in assay [3], in [4], in assay [5] and in [6] was inactive. In addition, the outcome in [7], in assay [8], in assay [9], in [10], in [11] and in assay [12] was inactive. Moreover, the outcome in [13], in [14], in [15] and in assay [16] was inactive.
With `c1ccc(-c2nc(NCc3ccco3)c3ccccc3n2)cc1`, the result in assay [1], in assay [2], in assay [3], in assay [4], in [6] and in assay [7] was inactive. Moreover, the outcome in assay [17], in assay [9], in [10], in assay [11], in assay [12] and in [14] was inactive. Further, the outcome in assay [15], in assay [16], in assay [18], in assay [19] and in assay [20] was inactive. In addition, the inhibition in assay [5] was 87% (active); in assay [13] it was 32.3% (active).
On to `Cc1ccc(/C=C/C(=O)c2ccc(O)cc2)cc1`, for which the outcome in assay [1], in assay [2], in assay [3], in assay [4], in [7] and in assay [17] was inactive. Also, the compound was classed as inactive in [9], in assay [10], in assay [11], in assay [12], in [14] and in assay [15]. For the same compound, the result in assay [16], in assay [18], in assay [19] and in [20] was inactive. Moreover, the inhibition is 76% (active) in assay [5], 38% (active) in assay [6] and 15.8% (active) in assay [13].
On to `CCOc1ccc(-n2c(SCC(=O)O)nc3sc4c(c3c2=O)CCCC4)cc1`, for which the outcome in assay [1], in [2], in [3], in assay [4], in [5] and in assay [6] was inactive. In addition, the result in [7], in assay [8], in assay [9], in assay [10], in assay [11] and in [12] was inactive. Moreover, the result in assay [13], in [15] and in assay [16] was inactive. Moreover, the potentiation in assay [14] is 16.4% (active).
